Bioassay records deposited in PubChem BioAssay by The Scripps Research Institute Molecular Screening Center.
An excerpt weighted towards active compounds, which were near 4.1% of everything screened.
rCAG binder – binders of r(CAG) RNA repeats, primary screen, biochemical, fluorescence; AID 651821, 2012; inhibition, % at 3 µM; r(CAG) RNA repeat, TO-PRO-1 dye displacement fluorescence; 370,000 compounds, 1.3% hits;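 active = inhibition above the plate cutoff, the mean of all test compounds on that plate plus 3 SD, cut at about 35% in these data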;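 note: 0% = DMSO alone and 100% = 100 µM mitoxantrone as full dye displacement; higher means more dye released from RNA so lower well fluorescence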
ABHD5-PLIN5 inh – ABHD5-PLIN5 interaction inhibitors, primary screen, cell lysate, split luciferase complementation, luminescence; inhibition, % at 4 µM; AID 602281, 2012; Split G. princeps luciferase complementation, 4 h; 360,000 compounds, 0.78% hits;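 active = inhibition above the mean inhibition across every tested compound plus 3 SD, cut at about 22% in these data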;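 note: 0% = DMSO only wells and the 100% control is not disclosed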
Target sequence (Q00G26 whole entry, looked up): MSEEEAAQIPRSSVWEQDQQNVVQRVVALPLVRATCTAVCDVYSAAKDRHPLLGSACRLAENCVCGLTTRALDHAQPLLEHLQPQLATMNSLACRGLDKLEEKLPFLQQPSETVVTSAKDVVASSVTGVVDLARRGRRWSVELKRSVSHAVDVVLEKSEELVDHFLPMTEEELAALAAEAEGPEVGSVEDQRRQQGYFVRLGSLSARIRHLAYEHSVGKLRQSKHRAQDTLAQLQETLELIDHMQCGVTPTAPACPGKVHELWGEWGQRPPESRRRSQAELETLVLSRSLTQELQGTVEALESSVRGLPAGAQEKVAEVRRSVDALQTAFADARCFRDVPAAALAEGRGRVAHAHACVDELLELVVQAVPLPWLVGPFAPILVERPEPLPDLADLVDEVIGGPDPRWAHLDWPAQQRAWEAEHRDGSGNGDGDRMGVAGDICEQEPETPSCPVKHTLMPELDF
Target sequence (Q8WTS1 whole entry, looked up): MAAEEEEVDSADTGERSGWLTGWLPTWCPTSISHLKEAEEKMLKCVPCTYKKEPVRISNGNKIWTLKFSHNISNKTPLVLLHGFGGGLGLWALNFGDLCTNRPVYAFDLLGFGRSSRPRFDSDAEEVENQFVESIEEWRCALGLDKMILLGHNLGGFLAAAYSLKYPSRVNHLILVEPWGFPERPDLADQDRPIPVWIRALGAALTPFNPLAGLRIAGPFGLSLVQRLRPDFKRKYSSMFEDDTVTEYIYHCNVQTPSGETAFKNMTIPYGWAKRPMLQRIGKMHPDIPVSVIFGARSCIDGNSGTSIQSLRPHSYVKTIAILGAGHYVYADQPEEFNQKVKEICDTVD
LEDGF integ inh – blockers of LEDGF/p75-dependent integrase strand transfer – biochemical, TR-FRET, high throughput, primary screen; HIV-1 integrase (with human LEDGF/p75); inhibition, % at 3.7 µM; 370,000 compounds, 0.64% hits; AID 743269, 2014; TR-FRET IN-LEDGF/p75 DNA integration, Eu/Cy5;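 active = inhibition above the screen-wide mean plus 3 SD, cut at about 13% in these data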;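 note: signal is the Cy5 over europium emission ratio at 671 and 618 nm; 0% = plate median of compound wells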
PRMT1 FP inh – PRMT1 methyltransferase inhibitors, primary screen, biochemical, fluorescence polarization | AID 652257, 2013 | 370,000 compounds, 1.3% hits | recombinant PRMT1, activity-based probe fluorescence polarization | inhibition, % at 2.79 µM;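 active = inhibition above about 21% made by adding two undisclosed values, limit read from the data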
UHRF1 MBD2 ctr – UHRF1 methylated DNA binding inhibitors, primary screen, counter-screen for MBD2 inhibitor project, biochemical, TR-FRET, human UHRF1, single concentration. 370,000 compounds, 0.75% hits. inhibition, % at 4.4 µM. E3 ubiquitin-protein ligase UHRF1 (Homo sapiens), Q96T88. UHRF1 binding to methylated oligo; in the data active = inhibition above about 21%;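 note: UHRF1 SRA domain binding a hemimethylated CpG hairpin DNA probe; 0% = median of test compound wells and 100% = reference inhibitor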
MBD2 inh – inhibitors of MBD2 binding to methylated DNA, primary screen, biochemical, TR-FRET, DNA-binding domain, human; 370,000 compounds, 0.31% hits; MBD2 binding to methylated oligonucleotide; inhibition, % at 4.4 µM; Methyl-CpG-binding domain protein 2 (Homo sapiens), Q9UBB5; in the data active = inhibition above about 13%
rCAG binder conf – small molecules binding CAG repeat RNA – biochemical, fluorescence, confirmation; shares compounds with rCAG binder; r(CAG) RNA repeat, TO-PRO-1 dye displacement fluorescence; inhibition, % at 3 µM; 4,300 compounds, 70% hits; AID 652065, 2013;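 active = inhibition above a per-plate cutoff, the mean inhibition of sample wells plus 3 SD, cut at about 35% in these data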;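 note: loss of TO-PRO-1 fluorescence as compound displaces dye from 1x1 AA loop RNA; 0% = DMSO only wells and 100% = 100 µM mitoxantrone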
DNA CAG counter – displacement of TO-PRO-1 from CAG DNA duplex, counter-screen for rCAG RNA repeat binder project, biochemical, fluorescence, TO-PRO-1 dye, d(CAG) DNA oligo. 4,300 compounds, 94% hits. AID 652068, 2013. inhibition, % at 3 µM. d(CAG) DNA oligo TO-PRO-1 dye displacement. shares compounds with rCAG binder;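 active = inhibition above its plate's cutoff, the mean test-well inhibition plus 3 SD, cut at about 4.8% in these data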;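 note: 0% = DNA dye mix with DMSO and 100% = 100 µM mitoxantrone; hits displace the dye from DNA and so lower well fluorescence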
DNA CAG DR – inhibitors of DNA CAG/GTC TO-PRO-1 complex, dose response, counter-screen for rCAG RNA repeat binder project, biochemical, fluorescence, TO-PRO-1 dye; DNA CAG/GTC duplex TO-PRO-1 dye displacement fluorescence; IC50, µM; shares compounds with rCAG binder; 250 compounds, 20% hits; AID 686960, 2013; in the data active = IC50 below about 10 µM
The depositor's hits bear a star; · = not tested or not shown.

SMILES	rCAG binder	ABHD5-PLIN5 inh	LEDGF integ inh	PRMT1 FP inh	UHRF1 MBD2 ctr	MBD2 inh	rCAG binder conf	DNA CAG counter	others
COC(=O)C1=C(c2ccc(F)cc2OCc2ccccc2)C[C@@H]2CC[C@H]1N2C(=O)NC1Cc2ccccc2C1	4.9	-0.8	1.6	-2.3	-1.6	-0.6	·	·
O=c1[nH]c(=O)n(Cc2ccco2)c(O)c1C=NC1CCN(Cc2ccccc2)CC1	-5.9	4.5	-6.2	-1.3	-0.1	-0.5	·	·
COc1ccc(N2C(=O)/C(=C/c3ccc(C)o3)C(=O)NC2=S)cc1	24.2	9.1	6.7	11.1	-3.8	-3.5	·	·
Oc1c(Cl)cccc1Cc1cc(Cl)cc(Cl)c1O	58.9*	2.6	1.7	-2.3	-0.9	-5.0	61.8*	16.2*	DNA CAG DR=>29.9
CN(C)c1ccc(/C=C2\C(=O)NC(=O)N(Cc3ccc(F)cc3)C2=O)cc1	11.3	-4.5	-6.4	18.4	-3.6	-5.0	·	·
CC(C)c1ccc(C(c2c(O)c3ccccc3oc2=O)c2c(O)c3ccccc3oc2=O)cc1	94.1*	-8.8	8.4	1.4	-1.2	-7.8	94.8*	82.2*
CC1N=C(c2ccccc2)c2cc(Br)ccc2NC1=O (stereo not given)	-1.4	-1.4	-1.5	-1.7	-1.5	-2.8	·	·
O=C1NC(=O)N(Cc2ccc(F)cc2)C(=O)/C1=C\c1ccoc1	48.2*	-15.7	12.5	-15.4	8.5	-2.9	37.8*	11.4*
CCCC1CCCCC12C(=O)NC(=O)NC2=O (stereo not given)	0.5	-7.7	-0.2	0.0	-1.8	-5.5	·	·
O=c1oc2ccccc2c(O)c1C(c1ccc([N+](=O)[O-])cc1)c1c(O)c2ccccc2oc1=O	96.2*	13.9	-1.6	5.3	0.7	0.7	93.7*	76.4*
C[C@H]1CC[C@H]2NCCN[C@H]2C1	0.4	7.8	-0.8	3.6	2.9	4.3	·	·
CC(=O)N1CCN(c2ccc([N+](=O)[O-])cc2C=C2C(=O)NC(=O)NC2=O)CC1	35.6*	0.4	1.1	2.1	-4.7	-4.7	3.0	3.5
COC(=O)c1c2[n+](cc3cc(OC)c(OC)cc13)CCc1cc(OC)c(OC)cc1-2	3.7	-3.5	-3.6	-2.7	9.8	0.3	·	·
O=C(O)CCC(=O)NCCC1=c2ccccc2=N/C1=C\c1c(O)n(Cc2ccc(F)cc2)c(=S)[nH]c1=O	35.1*	-7.5	2.6	8.1	-2.8	-3.6	36.7*	13.0*
CCOc1ccc(N2C(=O)/C(=C/c3ccc(C)o3)C(=O)NC2=S)cc1	36.2*	-6.8	3.6	15.3	-1.9	-2.9	44.7*	17.3*
CC[C@@H](C(=O)[C@@H](C)[C@@H](O)[C@H](C)CCc1ccc(C)c(O)c1C(=O)O)[C@H]1O[C@](CC)([C@H]2CC[C@](O)(CC)[C@H](C)O2)C[C@@H]1C	57.8*	-2.3	9.3	2.9	-1.2	-2.5	60.2*	12.3*	DNA CAG DR=>29.9
COc1ccc(C2CC(c3c(O)n(CCc4ccccc4)c(=O)[nH]c3=O)=NN2)cc1OC (stereo not given)	41.9*	-13.6	3.2	-0.3	-6.7	4.8	25.3	8.0*
